TRPML1 ag: activates the human TRPML1 channel. Q9GZU1. TRPML1-expressing cells, Ca2+ dye fluorescence, FDSS. activation, % (concentration not given with the values). hit rate 0.12% among 410,000. AID 624414; in the data active = activation above about 50%; inconclusive = mostly about 30% to 49%
Target sequence (Q9GZU1 whole entry, looked up): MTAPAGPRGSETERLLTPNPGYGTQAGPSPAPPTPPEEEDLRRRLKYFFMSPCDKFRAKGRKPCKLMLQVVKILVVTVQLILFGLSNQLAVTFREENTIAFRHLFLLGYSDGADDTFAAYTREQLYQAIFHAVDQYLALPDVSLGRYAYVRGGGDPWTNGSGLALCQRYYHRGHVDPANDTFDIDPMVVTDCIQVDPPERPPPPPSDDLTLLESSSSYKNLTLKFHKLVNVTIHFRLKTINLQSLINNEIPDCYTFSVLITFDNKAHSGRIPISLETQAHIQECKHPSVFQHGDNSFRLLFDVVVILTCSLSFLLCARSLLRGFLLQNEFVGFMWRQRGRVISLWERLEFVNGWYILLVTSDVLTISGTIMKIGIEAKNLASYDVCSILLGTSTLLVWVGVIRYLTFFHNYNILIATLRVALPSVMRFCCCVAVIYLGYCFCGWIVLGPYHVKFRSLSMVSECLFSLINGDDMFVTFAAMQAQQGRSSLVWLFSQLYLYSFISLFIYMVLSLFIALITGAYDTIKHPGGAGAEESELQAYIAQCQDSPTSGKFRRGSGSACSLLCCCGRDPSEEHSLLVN
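TRPML1-DL cells, Tet-induced overnight (~16 h, 37 degrees C), loaded 45-90 min at room temperature with Ca8 no-wash calcium dye plus quencher. FDSS fluorescence: 10 s baseline, compound pin-transfer, 110 s agonist read, then EC80 54-4 (4uM final) and 110 s antagonist read.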
EPAC1 antagonist: EPAC1 (human) antagonism; EPAC1 GEF assay, Rap1b-BODIPY-GDP exchange fluorescence; O95398; hit rate 0.14% among 360,000; AID 720709; Potency, µM (top dose mostly 115 µM), usual class: inhibitors; note: nearly all actives have a fitted effect of over 50% in size
TRPML1 inh: inhibitors of human TRPML1 channel; Q9GZU1; TRPML1-inducible cells, Ca2+ dye fluorescence, FDSS; hits give low values; inhibition of EC80 agonist-evoked calcium signal; activity change, negative = inhibition, % (no concentration beside the values); hit rate 0.02% among 390,000; AID 624415; in the data active = activity change below about -50%; inconclusive = between about -30% and that limit;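 note: stimulus is agonist 54-4 at its EC80 concentration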
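Calcium fluorescence in TRPML1-DL cells induced overnight with Tet: a 110 s read after compound pin addition, then a 110 s antagonist read after challenge with 54-4 at 4 uM final (EC80).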
EPAC1 agonist: EPAC1 (human) agonism | hit rate 0.073% among 360,000 | Potency, µM (series often up to 154 µM), most hits filed as activators | O95398 | EPAC1 agonist qHTS, biochemical assay; response scale: 100% = response to 6.5 mM cAMP; note: nearly all actives have a fitted effect of over 60% in size
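Nucleotide exchange assay: 100 nM EPAC1 with 250 nM Rap1B loaded with BODIPY-GDP and 50 uM GDP, room temperature. Fluorescence (480/540 nm) read every 5 min for 30 min; signal change normalized to 6.5 mM cAMP as full agonist.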
EPAC2 agonist: activates human EPAC2 exchange factor | Q8WZA2 | EPAC2 activation, biochemical qHTS; response scale: 100% = 6.5 mM cAMP response | Potency, µM (top dose mostly 154 µM), hits mostly activators | hit rate 0.079% among 360,000 | AID 720711; note: nearly all actives have a fitted effect of over 50% in size
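Compounds were titrated in qHTS against a Rap1B-BODIPY-GDP (250 nM) complex with EPAC2 (100 nM) and GDP (50 uM). BODIPY-GDP release tracked at 480/540 nm over 30 min at room temperature, normalized to 6.5 mM cAMP.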
EPAC2 antagonist: blocks human EPAC2 exchange factor; Q8WZA2; EPAC2 GEF exchange of Rap1B-BODIPY-GDP, fluorescence; Potency, µM (highest dose often 114 µM), actives largely listed as inhibitors; hit rate 0.18% among 360,000; note: nearly all actives have a fitted effect of over 45% in size
A number is an active result. Most compounds without a hit are left out; they make up all but 0.4% or so of the library. Unless noted, calls come from the whole dose curve; as a rule, active = well fitted curve in the direction sought with a large enough effect; inconclusive = small, poorly fitted or top-dose-only effect, or another doubt; inactive = no such curve, though single readings can be large; an effect the other way counts as inactive or inconclusive.

Results for Cc1ccc(S(=O)(=O)Oc2ccccc2)cc1 ?
TRPML1 ag: inactive; EPAC1 antagonist: inactive; TRPML1 inh: inactive; EPAC1 agonist: inactive; EPAC2 agonist: inactive; EPAC2 antagonist: inconclusive

Results for CCC[N+](C)(C)c1ccc(/C=C/c2ccncc2)cc1 ?
TRPML1 ag: inactive

How did CCN(CC)c1nc2ccccc2nc1C(C#N)C(=O)NCCc1ccccc1 (configuration not stated) do in these assays?
TRPML1 ag: inactive; EPAC1 antagonist: inactive; TRPML1 inh: inactive; EPAC1 agonist: inactive; EPAC2 agonist: inactive; EPAC2 antagonist: 32µM

What do the screens show for `O=C(CN1C(=O)N/C(=C\c2ccccc2OCc2ccc(C(=O)O)cc2)C1=O)Nc1ccccc1F`?
TRPML1 ag: inactive; EPAC1 antagonist: 35µM; TRPML1 inh: inactive; EPAC1 agonist: inactive; EPAC2 agonist: inactive; EPAC2 antagonist: inactive

Results for Cc1cc2nc3c(=O)n(C4CCCCC4)c(=O)[nH]c3nc2cc1N ?
TRPML1 ag: 87; EPAC1 antagonist: inactive; TRPML1 inh: inactive; EPAC1 agonist: 112µM; EPAC2 agonist: inconclusive; EPAC2 antagonist: inactive

What do the screens show for `N=c1oc2c3c4c(cc2cc1C(=O)Nc1ccccc1)CCCN4CCC3`?
TRPML1 ag: inactive; EPAC1 antagonist: inactive; TRPML1 inh: inactive; EPAC1 agonist: inconclusive; EPAC2 agonist: 112µM; EPAC2 antagonist: inactive

Results for O=C(Nc1ccc2nc(-c3cccs3)[nH]c2c1)c1cccs1 ?
TRPML1 ag: inactive; EPAC1 antagonist: inactive; TRPML1 inh: inactive; EPAC1 agonist: inactive; EPAC2 agonist: inactive; EPAC2 antagonist: inactive

Results for ONC(=Nc1ccccc1)c1ccc(Cl)cc1 ?
TRPML1 ag: inactive; EPAC1 antagonist: inactive; TRPML1 inh: inactive; EPAC1 agonist: inactive; EPAC2 agonist: inactive; EPAC2 antagonist: inactive

What do the screens show for `COc1cc2c3nnc(-c4ccccc4)c-3cn(Cc3ccc(F)cc3)c2cc1OC`?
TRPML1 ag: inactive; EPAC1 antagonist: inactive; TRPML1 inh: inactive; EPAC1 agonist: inactive; EPAC2 agonist: inactive; EPAC2 antagonist: 71µM

Results for CSc1c(C#N)c(N)nc2sc(C(=O)c3ccc(Cl)c(Cl)c3)c(N)c12 ?
TRPML1 ag: inactive; EPAC1 antagonist: inactive; TRPML1 inh: inactive; EPAC1 agonist: 100µM; EPAC2 agonist: inactive; EPAC2 antagonist: inactive

What do the screens show for `C=C(c1nc2ccccc2s1)C1Cc2cccc3c2N(CCC3)C1` (configuration not stated)?
TRPML1 ag: inactive

What do the screens show for `O=C(Nc1ccc(-c2nc3ccc(NC(=O)c4cccs4)cc3[nH]2)cc1)c1cccs1`?
TRPML1 ag: inactive; EPAC1 antagonist: inconclusive; TRPML1 inh: inactive; EPAC1 agonist: inactive; EPAC2 agonist: inconclusive; EPAC2 antagonist: 50µM

Results for CC1CC1c1ccc(/C=C(\C#N)C(=O)Nc2cc(Cl)ccc2Cl)o1 (configuration not stated) ?
TRPML1 ag: inactive; EPAC1 antagonist: inactive; TRPML1 inh: inactive; EPAC1 agonist: 89.1µM; EPAC2 agonist: inactive; EPAC2 antagonist: inactive

What do the screens show for `O=c1cc(-c2ccccc2Cl)oc2cccc(O)c12`?
TRPML1 ag: inactive; EPAC1 antagonist: inactive; TRPML1 inh: inactive; EPAC1 agonist: inactive; EPAC2 agonist: inactive; EPAC2 antagonist: inactive

Results for Cc1ccc(S(=O)(=O)N(CC(=O)N2CCOCC2)c2ccccc2F)cc1 ?
TRPML1 ag: inactive; EPAC1 antagonist: inactive; TRPML1 inh: inactive; EPAC1 agonist: inactive; EPAC2 agonist: inactive; EPAC2 antagonist: inactive

What do the screens show for `CN(C)c1ccc(/C=c2\[nH]c(=O)/c(=C\c3ccc(N(C)C)cc3)[nH]c2=O)cc1`?
TRPML1 ag: inactive

How did CCCCCN1C=CC=C/C1=C\C=C(C#N)C#N do in these assays?
TRPML1 ag: inactive; EPAC1 antagonist: inactive; TRPML1 inh: inactive; EPAC1 agonist: inactive; EPAC2 agonist: inactive; EPAC2 antagonist: inactive

How did Nc1ccc(-c2c3ccc(=O)cc-3oc3cc(O)ccc23)c(C(=O)O)c1 do in these assays?
TRPML1 ag: 84; EPAC1 antagonist: inactive; TRPML1 inh: inactive; EPAC1 agonist: 100µM; EPAC2 agonist: 126µM; EPAC2 antagonist: inactive

How did CC1=CC2=C(C=O)C(=O)C(C)(O)C(O)C2=CO1 (configuration not stated) do in these assays?
TRPML1 ag: inactive; EPAC1 antagonist: inconclusive; TRPML1 inh: inactive; EPAC1 agonist: inactive; EPAC2 agonist: inactive; EPAC2 antagonist: 50.1µM

What do the screens show for `COc1cc2cc(Oc3ccc4ccc(=O)oc4c3)c(=O)oc2cc1O`?
EPAC1 antagonist: 50.1µM; EPAC1 agonist: 79.4µM; EPAC2 agonist: inactive; EPAC2 antagonist: inactive

What do the screens show for `COc1ccccc1C(=O)NNC(=O)CCCN1C(=O)/C(=C/c2cccs2)SC1=S`?
TRPML1 ag: inactive; EPAC1 antagonist: inactive; TRPML1 inh: inactive; EPAC1 agonist: inactive; EPAC2 agonist: 100µM; EPAC2 antagonist: inactive

What do the screens show for `COc1ccc(Cl)cc1N(C)c1nc(N2CCN(S(=O)(=O)c3ccc(C)cc3)CC2)c2ccccc2n1`?
TRPML1 ag: inactive

Results for O=C(O)c1ccc(-n2c(/C=C\c3ccc(O)cc3)nc3ccccc3c2=O)cc1 ?
TRPML1 ag: inactive; TRPML1 inh: inactive

What do the screens show for `CC(C)(C)n1ncc2c(=O)n(Cc3cccc(OC(F)(F)F)c3)cnc21`?
TRPML1 ag: inactive; TRPML1 inh: inactive

What do the screens show for `O=[N+]([O-])c1ccc(O/N=[N+](\[O-])N2CCN(c3ncccn3)CC2)c([N+](=O)[O-])c1`?
TRPML1 ag: inactive; TRPML1 inh: inactive

How did CC(C)(C)n1ncc2c(=O)n(Cc3ccc(F)cc3F)cnc21 do in these assays?
TRPML1 ag: inactive; TRPML1 inh: inactive

Results for N#Cc1c(NC(=O)c2ccccc2Cl)n(Cc2ccccc2)c2nc3ccccc3nc12 ?
TRPML1 ag: inactive; EPAC1 antagonist: 35µM; TRPML1 inh: inactive; EPAC1 agonist: inactive; EPAC2 agonist: inactive; EPAC2 antagonist: 45µM

Results for Cc1ccc(S(=O)(=O)Oc2ccccc2-c2ccccc2)cc1 ?
TRPML1 ag: 99.6; EPAC1 antagonist: inactive; TRPML1 inh: inactive; EPAC1 agonist: inactive; EPAC2 agonist: inactive; EPAC2 antagonist: inconclusive

How did Cc1ccc(SC/C(O)=C(\C#N)c2nc3ccccc3s2)cc1 do in these assays?
TRPML1 ag: inactive; EPAC1 antagonist: inactive; TRPML1 inh: inactive; EPAC1 agonist: inactive; EPAC2 agonist: 10µM; EPAC2 antagonist: inactive

Results for COc1ccc(OC)c2c(C)ccnc12 ?
TRPML1 ag: inactive

What do the screens show for `C(=C\c1ccnc2ccccc12)/c1cc2c3c(c1)CCCN3CCC2`?
TRPML1 ag: inactive
